Screening results (PubChem BioAssay)
Sampled rows, rich in hits. Any-hit rate of the full collection: about 2.4%.
D2 PAM-1: positive allosteric modulators of human D2 dopamine receptor | P14416 | DiscoveRx D2 beta-arrestin cells, luminescence, 90 min; 100% = 57 uM dopamine signal | potentiation, % (concentration not given with the values) | 360,000 tested, 0.23% active | AID 624464; in the data active = potentiation above about 50%; inconclusive = mostly about 30% to 49%
Target sequence (P14416 whole entry, looked up): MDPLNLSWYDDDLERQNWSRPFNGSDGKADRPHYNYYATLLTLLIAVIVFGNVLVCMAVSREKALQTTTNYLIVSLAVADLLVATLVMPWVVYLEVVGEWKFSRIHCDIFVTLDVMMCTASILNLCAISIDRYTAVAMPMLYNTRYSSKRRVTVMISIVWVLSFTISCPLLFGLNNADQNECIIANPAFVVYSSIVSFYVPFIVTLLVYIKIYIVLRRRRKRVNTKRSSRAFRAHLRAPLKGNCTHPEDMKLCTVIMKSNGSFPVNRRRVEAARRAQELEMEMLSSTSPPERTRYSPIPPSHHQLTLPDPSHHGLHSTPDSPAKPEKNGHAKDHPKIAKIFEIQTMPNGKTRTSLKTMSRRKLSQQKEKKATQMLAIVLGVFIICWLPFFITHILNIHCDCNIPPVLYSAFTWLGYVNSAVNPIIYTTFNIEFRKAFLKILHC
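D2 cells co-treated with compound plus 50 nM dopamine (EC20) for 90 min at 37 deg C to detect potentiation. Beta-arrestin recruitment was read as enzyme-fragment luminescence after 1 h at ambient temperature. Full response was set by 57 uM dopamine.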
D2 ag-1: human D2 receptor agonism in beta-arrestin assay; activation, % (test concentration not listed); AID 624465; 360,000 tested, 0.084% active; DiscoveRx PathHunter D2 beta-arrestin, luminescence, 90 min; 100% = 57 uM dopamine signal; in the data active = activation above about 40%; inconclusive = between about 15% and that limit
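DiscoveRx PathHunter D2 beta-arrestin cells (2,100/well) attached overnight, then compound-stimulated 90 min at 37 C in HBSS/10 mM HEPES/0.1% Tween-20 buffer; beta-galactosidase complementation read by luminescence after 1 h at ambient temperature. Dopamine 57 uM final (EC100) as control.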
D2 PAM-2: positively modulates the human D2 dopamine receptor allosterically | HEK293 T-REx D2, calcium flux, EC20 dopamine potentiation | potentiation, % at 10 µM | 340,000 tested, 0.34% active | AID 485347;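 active = potentiation over 3 SD above the plate norm, cut at about 30% in these data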
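Calcium flux readout, no-wash dye, 1 read/s. Inducible HEK293 Trex D2 line, overnight 30 C. Compound alone 180 s (agonist flags), then EC20 dopamine, another 180 s to score potentiation.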
D2 ag-2: agonists of human D2 dopamine receptor. 340,000 tested, 0.53% active. P14416. AID 485358. HEK293 T-REx D2 cells, calcium flux agonist mode. activation, % at 2 µM;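 active = activation over 3 SD above normal in the single-dose calcium agonist read, cut at about 30% in these data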
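In this primary screen, compounds producing a positive calcium signal within 180 s of addition to tetracycline-induced, force-coupled HEK293 Trex D2 cells are flagged; cells are dye-loaded with a no-wash calcium kit beforehand.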
D2 antagonist: antagonists of human D2 dopamine receptor; P14416; 340,000 tested, 2% active; inhibition, % at 10 µM; HEK293 TREx D2 cells, calcium flux, dopamine EC80; in the data active = inhibition above about 30%; inactive = below that, where a call was filed
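Calcium mobilization kinetics were recorded at 1 s intervals in tetracycline-induced HEK293 T-REx D2 cells, first for 180 s after compound addition and then 180 s after EC80 dopamine.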
Of the large screens only hits and unclear results are named; the others gave an inactive call; ! = not active in a repeat.

COc1ccc(CN2CCN(c3ccc(F)cc3)CC2)c(OC)c1OC	D2 antagonist 33.3
O=C(Nc1nc2n(n1)C(c1ccc(Cl)cc1)CC(c1ccc(Cl)cc1)N2)c1ccco1 (centres undefined)	D2 antagonist 32
COc1cc(OC)cc(C(=O)N/N=C/c2ccc(OC)c(COc3ccc(F)cc3)c2)c1	D2 antagonist 34.2
Cc1cccc(-n2nc([N+](=O)[O-])c(=NCc3cccnc3)n2O)c1	D2 PAM-1 68, D2 ag-1 inconclusive
C=CCNc1nc(SC)nc2ccsc12	D2 antagonist 32
OCC1(CCOc2ccccc2)CCN(Cc2ccccc2OC(F)F)CC1	none
COc1ccccc1N1CCN(CC(=O)Nc2cc(F)ccc2C)CC1	D2 antagonist 86
O=c1c2ccc(Cl)cc2[nH]c(=S)n1CCCN1CCOCC1	D2 antagonist 34
Cc1c(Nc2c3ccccc3nc3ccccc23)c(=O)n(-c2ccccc2)n1C	none
CCN(CC)C(=O)/C(=C\c1ccncc1)NC(=O)c1ccccc1	none
COc1ccc(Cl)cc1S(=O)(=O)NC1CC(C)(C)NC(C)(C)C1	none (no result: D2 ag-2, D2 antagonist)
CC(C)(C)OC(=O)NC1CC2CCCC(C1)N2Cc1ccccc1 (centres undefined)	D2 antagonist 59.9
O=c1cc(CN2CCCCCC2)nc2sccn12	none
CC(C)(C)NC(=O)C1CC(=O)OC1(C)C (centres undefined)	D2 PAM-2 32.5
COc1cccc(CNS(=O)(=O)c2ccc3c(c2)N(C(C)=O)CCO3)c1	D2 antagonist 61.4
COCCNC(=O)CCCn1c(SCc2ccccc2Cl)nc2c(sc3ccccc32)c1=O	none (no result: D2 PAM-1, D2 ag-1, D2 antagonist)
CCn1c(NCc2ccccn2)nc2c1c(=O)n(C)c(=O)n2C	D2 PAM-2 63.4
CC(=O)Nc1ccc(NC(=O)CSc2ccccn2)cc1	none
COc1ccc(/C=C/C(=O)NC(=S)NNC(=O)c2c(-c3ccccc3)noc2C)cc1	none
O=C1NC(Cc2ccc(O)cc2)c2nc3ccccc3c(=O)n2-c2ncccc21 (centres undefined)	none (no result: D2 PAM-2, D2 ag-2, D2 antagonist)
COC(=O)CSc1nnc(-c2ccc(S(=O)(=O)NCc3cccs3)cc2)o1	none
Cc1ccccc1NCC(=O)N/N=C/c1c(C)c(C(=O)c2ccc(Cl)cc2)n2ccccc12	D2 antagonist 32.0
CC(=O)c1cccc(OC(=O)C2=CC=CN3CCS(=O)(=O)N=C23)c1	none
CC(SCc1cc(=O)n2c([nH]c3ccccc32)c1C#N)C(=O)O (centres undefined)	none
COc1cccc(/C=N/NC(=O)c2ccoc2C)c1O	none
CCOc1ccc(C(=O)Nc2c3c(nn2C(C)(C)C)CSC3)cc1OCC	D2 antagonist 30.1
COc1ccccc1NS(=O)(=O)c1cc(C(=O)NC2CCN(Cc3ccccc3)CC2)ccc1C	none (no result: D2 PAM-2, D2 ag-2, D2 antagonist)
Cc1nn(-c2ccc(N3CCCC3)nn2)c(C)c1CCC(=O)NCc1ccccc1F	none (no result: D2 PAM-1, D2 ag-1, D2 antagonist)
Cc1ccc(-c2c[n+](Cc3ccc(Cl)c(Cl)c3)c3n2CCC3)cc1	D2 antagonist 30
CC(C)Cn1c(=O)c2sccc2n2c(CCCC(=O)NCc3ccccc3Cl)nnc12	none (no result: D2 PAM-1, D2 ag-1, D2 antagonist)
Cc1cccn2c(=O)c3cc(C(=O)N4CC(C)CC(C)C4)sc3nc12 (centres undefined)	D2 PAM-2 37.9
O=C(CCCCCn1c(=S)[nH]c2ccc(N3CCOCC3)cc2c1=O)NCc1ccccc1	none
Cc1oc2ccc(O)cc2c1C(=O)c1ccc([N+](=O)[O-])cc1	D2 PAM-1 54
COc1ccc(C(=O)N2CCN(S(=O)(=O)c3ccc(F)cc3)CC2)cc1OC	D2 antagonist 39
Cc1ccc(-n2nnnc2CNC(=O)c2cc(C(F)(F)F)cc(C(F)(F)F)c2)cc1C	none (no result: D2 PAM-1, D2 ag-1, D2 antagonist)
Oc1sc(C=Nc2ccc(F)cc2)c2ccccc12	D2 PAM-1 inconclusive
Cc1ccc(Cl)cc1NC(=O)COC(=O)c1ccccc1O	none
COc1cc(CN2CCN(Cc3ccc(C)cc3)C(CCO)C2)cc(OC)c1O (centres undefined)	D2 antagonist 57
OC(COc1cccc2ccccc12)CN1CCN(c2ccccc2Cl)CC1 (centres undefined)	D2 antagonist 39
CCc1ccc(CNC(=O)c2ccc(CS(=O)(=O)Cc3cccc(C)c3)o2)cc1	none (no result: D2 PAM-1, D2 ag-1, D2 PAM-2, D2 antagonist)
COc1ccc(OC)c(S(=O)(=O)NCCc2csc3nc(-c4ccccc4)nn23)c1	none (no result: D2 PAM-1, D2 ag-1, D2 PAM-2, D2 antagonist)
CN(CCOCCOc1ccc(Cl)cc1Br)Cc1ccccc1	D2 antagonist 40
Cc1c(C)c2c(OCC(=O)NCc3ccco3)cc3c(c2oc1=O)CCC(C)(C)O3	D2 antagonist 30
COc1ccccc1C(=O)N1CCCCC1CCN1CCOCC1 (centres undefined)	none (no result: D2 PAM-1, D2 ag-1, D2 antagonist)
CNC(=O)C1CCC(Cn2c(=O)c3sccc3n(CC(=O)Nc3ccc(C)cc3C)c2=O)CC1 (centres undefined)	none (no result: D2 PAM-1, D2 ag-1, D2 antagonist)
Cc1ccc(CNC(=O)C2CCN(S(=O)(=O)c3ccc4c(c3)oc(=O)n4C)CC2)cc1	none (no result: D2 PAM-1, D2 ag-1, D2 antagonist)
CCCNC(=O)Nc1ccc2c(c1)N(C)C(=O)c1ccccc1S2	none
CCOc1cc(CN2CCCC(N3CCN(c4ccc(F)cc4)CC3)C2)ccc1OC (centres undefined)	none
Cc1cccc(NC(=S)N2CCN(c3ccccn3)CC2)c1	none
CCOc1cc(C=NN2CCCCCC2)ccc1O	D2 PAM-1 51 (no result: D2 PAM-2, D2 ag-2, D2 antagonist)
C=CCc1ccccc1OCCNCc1ccccc1	D2 antagonist 69
O=C(COc1ccccc1Cl)Nc1ccccc1C(=O)Nc1cccc(C(=O)O)c1	D2 antagonist 31
Cc1cc(NC(=O)c2ccco2)cc(-c2nc3cc(Cl)ccc3o2)c1O	none (no result: D2 PAM-1, D2 ag-1, D2 antagonist)
Nc1nonc1C(=O)NCCNCc1c(OCc2ccccc2F)ccc2ccccc12	none
CCOC(=O)C1(CCOc2ccccc2)CCN(Cc2ccncc2)CC1	none
CC(/C=N/NC(=O)c1cccc(F)c1)=C\c1ccccc1	D2 antagonist 33
CCOC(=O)CNC(c1ccccc1)c1cc(Br)ccc1NC(=O)CCN1CCOCC1 (centres undefined)	D2 antagonist 37.9
CC1(C)S[C@@H]2[C@H](NC(=O)Cc3ccccc3)C(=O)N2[C@H]1C(=O)O	D2 antagonist 33!
O=C(/C=C/c1ccc2c(c1)OCO2)NCCSCc1ccc(Cl)cc1	none
Cc1ccc(OCc2nc(-c3ccc(C(=O)NCCc4ccc(Cl)cc4)cc3)oc2C)cc1	none (no result: D2 PAM-1, D2 ag-1, D2 antagonist)
COc1cc(OC)c(CNC2CCCCCC2)cc1Br	D2 antagonist 48.7
